Reference: PubChem BioAssay (Tox21)
The source made the active and inactive calls. Unless noted, calls follow the shape of the dose curve; as a rule, active = well fitted curve in the direction sought with a large enough effect in the repeat runs; inconclusive = weak or mixed curves; inactive = flat fitted curve, though single readings scatter.

Key:
[1] = qHTS assay to test for compound auto fluorescence at 535 nm (green) in HEK293 cells (AID 720680)
[2] = qHTS assay to test for compound auto fluorescence at 460 nm (blue) in HEK293 cell free culture (AID 720681)
In short: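 Compounds were added to cell-free DMEM with 10% FBS and fluorescence read directly. The blue channel used 405 nm excitation and 460 nm emission, with triamterene as the reference fluorophore.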

[3] = qHTS assay to test for compound auto fluorescence at 535 nm (green) in HEK293 cell free culture (AID 720682)
In short: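 Compounds were pin-transferred into cell-free DMEM with 10% FBS, and green fluorescence was read at excitation 485 nm and emission 535 nm. Intensities were expressed as fluorescein-equivalent values.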

[4] = qHTS assay to test for compound auto fluorescence at 590 nm (red) in HEK293 cell free culture (AID 720683)
In short: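 Cell-free wells of DMEM with 10% FBS received compound, and intrinsic fluorescence was read at excitation/emission 540/590 nm. Values expressed as equivalence to Rose Bengal sodium.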

[5] = qHTS assay to test for compound auto fluorescence at 590 nm (red) in HepG2 cell free culture (AID 720684)
In short: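 Auto fluorescence equivalency versus Rose Bengal sodium, red channel Ex/Em 540/590 nm; compounds in cell-free MEM/10% FBS; DMSO vehicle control.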

[6] = qHTS assay to test for compound auto fluorescence at 535 nm (green) in HepG2 cell free culture (AID 720686)
[7] = qHTS assay to test for compound auto fluorescence at 460 nm (blue) in HepG2 cells (AID 720687)
In short: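 HepG2 cells in MEM with 10% FBS, attached overnight at 37 C, were exposed to compound or DMSO for 1 hr at 37 C, 5% CO2. Blue fluorescence was read at 405/460 nm, with triamterene as reference fluorophore.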

[8] = target: Glucocorticoid receptor (Homo sapiens) (UniProt P04150); assay: qHTS assay to identify small molecule agonists of the glucocorticoid receptor (GR) signaling pathway (AID 720691; active = well fitted activation curve with a large enough effect in the signal ratio in the repeat runs, not every such curve was filed as active; inconclusive = weak or mixed curves, or effect the other way; inactive = no such curve, though single readings can be large or run the other way; the % refers to the signal ratio; also: potency is read from the fitted curve at half-maximal effect)
Glucocorticoid receptor (Homo sapiens), sequence (P04150 whole entry, looked up): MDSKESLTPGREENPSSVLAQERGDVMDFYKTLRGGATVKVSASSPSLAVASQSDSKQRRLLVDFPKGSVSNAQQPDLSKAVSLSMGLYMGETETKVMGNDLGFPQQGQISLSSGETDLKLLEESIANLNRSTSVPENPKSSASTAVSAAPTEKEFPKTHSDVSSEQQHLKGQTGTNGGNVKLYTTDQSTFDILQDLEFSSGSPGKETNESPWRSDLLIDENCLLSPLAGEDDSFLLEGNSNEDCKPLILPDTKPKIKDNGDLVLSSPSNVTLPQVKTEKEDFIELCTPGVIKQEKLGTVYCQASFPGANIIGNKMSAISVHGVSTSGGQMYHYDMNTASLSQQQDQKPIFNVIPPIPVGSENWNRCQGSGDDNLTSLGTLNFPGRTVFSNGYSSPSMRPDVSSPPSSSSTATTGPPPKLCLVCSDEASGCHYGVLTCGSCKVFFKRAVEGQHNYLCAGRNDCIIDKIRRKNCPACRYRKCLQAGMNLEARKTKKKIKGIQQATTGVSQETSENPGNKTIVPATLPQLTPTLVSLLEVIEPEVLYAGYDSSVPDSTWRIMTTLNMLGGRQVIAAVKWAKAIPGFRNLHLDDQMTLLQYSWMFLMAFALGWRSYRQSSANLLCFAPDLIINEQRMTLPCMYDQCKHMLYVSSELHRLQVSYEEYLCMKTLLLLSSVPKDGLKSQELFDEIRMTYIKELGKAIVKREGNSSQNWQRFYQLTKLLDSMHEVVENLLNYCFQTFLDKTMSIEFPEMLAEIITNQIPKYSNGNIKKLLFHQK
In short: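 HeLa GR-bla reporter line; cells pre-incubated 4 h, compound in DMSO 18 h at 37 C; LiveBLAzer B/G FRET substrate 2 h RT; fluorescence intensity read-out.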

[9] = target: Glucocorticoid receptor (Homo sapiens) (UniProt P04150); assay: qHTS assay to identify small molecule antagonists of the glucocorticoid receptor (GR) signaling pathway (AID 720692; active = well fitted inhibition curve with a large enough effect in the signal ratio in the repeat runs, not every such curve was filed as active; inconclusive = weak or mixed curves, or effect the other way; inactive = no such curve, though single readings can be large or run the other way; the % refers to the signal ratio; also: potency is read from the fitted curve at half-maximal effect)
In short: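 Read-out: beta-lactamase FRET substrate fluorescence, 2 h at room temperature, in HeLa cells stably carrying a GRE-driven bla reporter. Compounds were co-incubated with 5 nM dexamethasone agonist (final) for 18 h at 37 C.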

[10] = qHTS assay to test for compound auto fluorescence at 460 nm (blue) in HepG2 cell free culture (AID 720685)
In short: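 Cell-free plates of MEM plus 10% FBS received 23 nL compound or DMSO vehicle; blue-channel (405/460 nm) intensity scored against triamterene as reference fluorophore.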
% is scaled to controls: 0 for no effect and ±100 for the full control effect.

CC(C)COC(=O)c1ccccc1O
inactive: outcome [1] | Potency [2] | outcome [3] | outcome [4] | outcome [5] | outcome [6] | Potency [7] | Potency [8] | Potency [9]

CO[Si](OC)(OC)OC
inactive: outcome [1] | Potency [2] | outcome [3] | outcome [4] | outcome [5] | Potency [10] | outcome [6] | Potency [8] | Potency [9]

O=C(O)/C=C/c1ccc(Cn2ccnc2)cc1
inactive: fluorescence, % of fluorescein [1] -0.0116% [at 18.6 µM] | fluorescence, % of fluorescent control [2] 0.209% [at 18.6 µM] | activity change [3] 0.0066% [at 18.6 µM] | fluorescence, % of fluorescent control [4] -0.0715% [at 18.6 µM] | fluorescence, % of Rose Bengal [5] -0.307% [at 18.6 µM] | fluorescence, % of fluorescent control [10] -0.0401% [at 18.6 µM] | fluorescence, % of fluorescein control [6] -0.0119% [at 18.6 µM] | Potency [8] | Potency [9]

CCCC(=O)O[C@]1(C(=O)CCl)[C@@H](C)C[C@H]2[C@@H]3CCC4=CC(=O)C=C[C@]4(C)[C@@]3(F)C(=O)C[C@@]21C
active: Potency [8] 0.0239 µM [inconclusive]
inactive: outcome [1] | Potency [2] | outcome [3] | outcome [4] | outcome [5] | outcome [6] | Potency [7]

COc1cc(O)cc(O)c1
inactive: outcome [1] | Potency [2] | outcome [3] | outcome [4] | outcome [5] | outcome [6] | Potency [7]

C#CC(O)CCCCC (stereo not given)
inactive: outcome [1] | Potency [2] | outcome [3] | outcome [4] | outcome [5] | outcome [6] | Potency [7]

Cc1ncc(CSSCc2cnc(C)c(O)c2CO)c(CO)c1O
inactive: outcome [1] | Potency [2] | outcome [3] | outcome [4] | outcome [5] | outcome [6] | Potency [7] | Potency [8] | Potency [9]

COc1ccc(COC=O)cc1
inactive: outcome [1] | Potency [2] | outcome [3] | outcome [4] | outcome [5] | outcome [6] | Potency [7] | Potency [8] | Potency [9]

COCCOC(=O)CC#N
inactive: outcome [1] | Potency [2] | outcome [3] | outcome [4] | outcome [5] | outcome [6] | Potency [7] | Potency [8]

Oc1ccc2c(c1)OC[C@@H](N1CCC(O)(c3ccc(F)cc3)CC1)[C@H]2O
inactive: outcome [1] | Potency [2] | outcome [3] | outcome [4] | outcome [5] | Potency [10] | outcome [6] | Potency [8] | Potency [9]

OCc1ccccn1
inactive: outcome [1] | Potency [2] | outcome [3] | outcome [4] | outcome [5] | outcome [6] | Potency [8] | Potency [9]

Cn1cnc2c(=O)[nH]c(N)nc21
inactive: outcome [1] | Potency [2] | outcome [3] | outcome [4] | outcome [5] | outcome [6] | Potency [7]

Nc1nc2c(ncn2CCC(CO)CO)c(=O)[nH]1
inactive: outcome [1] | Potency [2] | outcome [3] | outcome [4] | outcome [5] | Potency [10] | outcome [6] | Potency [8] | Potency [9]

COC(=O)CCCCCCCCC(=O)OC
inactive: outcome [1] | Potency [2] | outcome [3] | outcome [4] | outcome [5] | outcome [6]

CCCCCCC(=O)OCC
inactive: outcome [1] | Potency [2] | outcome [3] | outcome [4] | outcome [5] | outcome [6]

COC[C@H](c1ccc(C(F)(F)F)cc1)N1CCN(C2(C)CCN(C(=O)c3c(C)ncnc3C)CC2)C[C@H]1C
inactive: outcome [1] | Potency [2] | outcome [3] | outcome [4] | outcome [5] | outcome [6] | Potency [7] | Potency [8] | Potency [9]

COc1cccc(Br)c1
inactive: outcome [1] | Potency [2] | outcome [3] | outcome [4] | outcome [5] | outcome [6] | Potency [7]

CC(C)CCCCCCN
inactive: outcome [1] | Potency [2] | outcome [3] | outcome [4] | outcome [5] | outcome [6] | Potency [8] | Potency [9]

COC(C(=O)O)c1ccccc1 (stereo not given)
inactive: outcome [1] | Potency [2] | outcome [3] | outcome [4] | outcome [5] | Potency [10] | outcome [6] | Potency [8] | Potency [9]

C#CC(C)(O)CC(C)C (stereo not given)
inactive: outcome [1] | Potency [2] | outcome [3] | outcome [4] | outcome [5] | outcome [6] | Potency [7] | Potency [9]

C[C@H]1O[C@@H](n2cc(F)c(=O)[nH]c2=O)[C@H](O)[C@@H]1O
inactive: outcome [1] | Potency [2] | outcome [3] | outcome [4] | outcome [5] | outcome [6] | Potency [7] | Potency [8] | Potency [9]

Cc1cc(C)c(NC(=O)CN(CC(=O)O)CC(=O)O)c(C)c1Br
inactive: outcome [1] | Potency [2] | outcome [3] | outcome [4] | outcome [5] | outcome [6] | Potency [7] | Potency [8]

CC(O)CN(CCCN(C)C)CCCN(C)C (stereo not given)
inactive: outcome [1] | Potency [2] | outcome [3] | outcome [4] | Potency [10] | outcome [6] | Potency [7] | Potency [8]

O=Cc1ccccc1[N+](=O)[O-]
inactive: outcome [1] | Potency [2] | outcome [3] | outcome [4] | Potency [10] | outcome [6] | Potency [7] | Potency [8] | Potency [9]

CCCCCCCCN(C)CCCCCCCC
inactive: outcome [1] | Potency [2] | outcome [3] | outcome [4] | outcome [5] | outcome [6] | Potency [8] | Potency [9]

O=C(O)C(O)[C@H](O)[C@@H](O)[C@H](O)[C@H](O)CO (stereo not given in full)
inactive: outcome [1] | Potency [2] | outcome [3] | outcome [4] | Potency [10] | outcome [6] | Potency [8] | Potency [9]

CC(=O)OC(C)(C)C
inactive: outcome [1] | Potency [2] | outcome [3] | outcome [4] | Potency [10] | outcome [6] | Potency [7]

CN(C)N=Nc1ccccc1
inactive: outcome [1] | Potency [2] | outcome [3] | outcome [4] | Potency [10] | outcome [6] | Potency [7]

NS(=O)(=O)c1cc(C2(O)NC(=O)c3ccccc32)ccc1Cl (stereo not given)
inactive: fluorescence, % of fluorescein [1] 0.0145% [at 18.6 µM] | fluorescence, % of fluorescent control [2] -0.0547% [at 18.6 µM] | activity change [3] 0.0635% [at 18.6 µM] | fluorescence, % of fluorescent control [4] 0.411% [at 18.6 µM] | fluorescence, % of fluorescent control [10] 0.0381% [at 18.6 µM] | fluorescence, % of fluorescein control [6] 0.0502% [at 18.6 µM] | fluorescence, % of fluorescent control [7] -0.125% [at 18.6 µM] | Potency [8] | Potency [9]

Nc1ccn(C2CO[C@H](CO)O2)c(=O)n1 (stereo not given in full)
inactive: outcome [1] | Potency [2] | outcome [3] | outcome [4] | Potency [10] | outcome [6] | Potency [7]

C[N+](C)(C)CC[N+]1(C)Cc2c(Cl)c(Cl)c(Cl)c(Cl)c2C1
inactive: outcome [1] | Potency [2] | outcome [3] | outcome [4] | Potency [10] | outcome [6] | Potency [7] | Potency [8] | Potency [9]

CC(C)=CC(=O)O
inactive: outcome [1] | Potency [2] | outcome [4] | outcome [5] | Potency [10] | outcome [6] | Potency [7]

Cc1ccc(Nc2ccc(O)c3c2C(=O)c2ccccc2C3=O)cc1
inactive: outcome [1] | Potency [2] | outcome [3] | outcome [4] | Potency [10] | outcome [6] | Potency [7]

CCO[Si](C)(OCC)OCC
inactive: outcome [1] | Potency [2] | outcome [3] | outcome [4] | Potency [10] | outcome [6] | Potency [7] | Potency [8]

COc1cccc(OC)c1
inactive: outcome [1] | Potency [2] | outcome [3] | outcome [4] | Potency [10] | outcome [6] | Potency [8] | Potency [9]

CCN1CCN(c2cc3c(cc2F)c(=O)c(C(=O)O)cn3C2CC2)CC1
inactive: outcome [1] | Potency [2] | outcome [3] | outcome [4] | outcome [6] | Potency [7] | Potency [8] | Potency [9]

CCCC(C)C(=O)O (stereo not given)
inactive: outcome [1] | Potency [2] | outcome [4] | outcome [5] | Potency [10] | outcome [6] | Potency [7]

CC(C)(O)C(=O)c1ccc(OCCO)cc1
inactive: outcome [1] | Potency [2] | outcome [3] | outcome [4] | Potency [10] | outcome [6] | Potency [8] | Potency [9]

CCCCCCOC(=O)CC(CC(=O)OCCCCCC)(OC(=O)CCC)C(=O)OCCCCCC
inactive: outcome [1] | Potency [2] | outcome [3] | outcome [4] | outcome [6] | Potency [7] | Potency [8] | Potency [9]

COC(=O)C1=C(C)NC(C)=C(C(=O)OCC(C)=O)C1c1ccccc1[N+](=O)[O-] (stereo not given)
active: Potency [9] 21.3 µM
inactive: outcome [1] | Potency [2] | outcome [3] | outcome [4] | Potency [10] | outcome [6] | Potency [7] | Potency [8]

Cn1ccc2cc3c(cc21)CCN3C(=O)Nc1cccnc1
inactive: outcome [1] | Potency [2] | outcome [3] | outcome [4] | Potency [10] | outcome [6] | Potency [7] | Potency [8]

O=C(O)/C=C/c1ccc(/C=C/C(=O)O)cc1
inactive: outcome [1] | Potency [2] | outcome [3] | outcome [4] | Potency [10] | outcome [6] | Potency [7] | Potency [8] | Potency [9]

Cc1ccccc1Br
inactive: outcome [1] | Potency [2] | outcome [3] | outcome [4] | Potency [10] | outcome [6] | Potency [7]

COc1cc(CCC(C)=O)ccc1O
inactive: outcome [1] | Potency [2] | outcome [3] | outcome [4] | Potency [10] | outcome [6] | Potency [7] | Potency [8] | Potency [9]

CCN1CCCC(OC(=O)C(c2ccccc2)c2ccccc2)C1 (stereo not given)
inactive: fluorescence, % of fluorescein [1] -0.0754% [at 18.6 µM] | fluorescence, % of fluorescent control [2] 0.0253% [at 18.6 µM] | activity change [3] 0.0002% [at 18.6 µM] | fluorescence, % of fluorescent control [4] 0.138% [at 18.6 µM] | fluorescence, % of fluorescent control [10] -0.0343% [at 18.6 µM] | fluorescence, % of fluorescein control [6] 0.088% [at 18.6 µM] | fluorescence, % of fluorescent control [7] 0.0078% [at 18.6 µM] | Potency [8]

CCCCC=O
inactive: outcome [1] | Potency [2] | outcome [3] | outcome [4] | Potency [10] | outcome [6] | Potency [8] | Potency [9]

CSc1nc(NC2CC2)nc(NC(C)(C)C)n1
inactive: outcome [1] | Potency [2] | outcome [3] | outcome [4] | Potency [10] | outcome [6]
